# Experimental data taken from PubChem BioAssay (NCATS).
# Records with an inconclusive call do not appear. Activity calls are given as the source filed them. Calls come from the whole dose curve; as a rule, active = well fitted curve in the direction sought with a large enough effect; inconclusive = small, poorly fitted or top-dose-only effect, or another doubt; inactive = no such curve, though single readings can be large; an effect the other way counts as inactive or inconclusive. Positions of bridges follow the written chain, without caps; N, C: chain ends. Non-standard residues stand in square brackets, D forms with d. Residues, ends and D or L forms follow the SMILES beside them. ξ: configuration not given here. *: point of attachment. Octanoyl(6-Me) = CCC(C)CCCCC(=O)*; ξThr(3R) = C[C@@H](O)C(N)C(=O)O; dDab = NCC[C@@H](N)C(=O)O; Dab = NCC[C@H](N)C(=O)O
# Key:
# [1] = biological target: Luciferin 4-monooxygenase (Photinus pyralis) (UniProt P08659); assay: Primary firefly luciferase (FLuc) qHTS assay for identification of artifact compounds. (AID 1845220); settings: purified firefly luciferase, luminescence, 5 min; series mostly up to 54.1 µM; note: nearly all actives have a fitted effect of over 60% in size
# How it was run: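 Titrated compounds were incubated 15 min at RT, protected from light, with luciferin and ATP at 10 uM; reaction started with 10 nM FLuc, luminescence imaged at 5 min, and concentration-response fitted by Hill equation.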
# [2] = Primary fluorescence-based thiol-reactive (MSTI) qHTS assay for identification of artifact compounds. (AID 1845221); settings: MSTI thiol-reactivity probe, 1 h; series mostly up to 53.8 µM; note: nearly all actives have a fitted effect of over 65% in size; note: potency is the fitted concentration of half-maximal effect
# How it was run: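 Curve-fitted percent inhibition (4-parameter Hill) derived from fluorescence, Ex 525/Em 598 nm, scaled with Acetyl-MSTI and MSTI; 1 h incubation at room temperature.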
# [3] = test system: Nanoluciferase (engineered Oplophorus gracilirostris luciferase); assay: Primary Nanoluciferase (NLuc) qHTS assay for identification of artifact compounds. (AID 1845222); settings: NLuc-conditioned medium, Nano-Glo luminescence, 5 min; series mostly up to 54.1 µM;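 note: NLuc secreted into diluted conditioned medium of S16 cells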
# How it was run: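 qHTS format, against NLuc in S16 cell-conditioned medium. Nano-Glo substrate 1:100 was added after 15 min at room temperature. Luminescence was taken after a further 5 min.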
# [4] = Quantitative High-Throughput drug screen in 47 multiple myeloma cell lines against the NCATS MIPE library collection: FR4_PLB cell viability assay (AID 1918924; note: nearly all actives have a fitted effect of over 35% in size; note: potency is the fitted concentration of half-maximal effect); settings: FR4_PLB myeloma cells viability, CellTiter-Glo ATP, 48 h; series mostly up to 45.8 µM
# How it was run: (§1)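 We plated 500 myeloma cells per well, pinned in MIPE 4.0 compounds, and incubated for 48 hours at 37C. ATP was then quantified with CellTiter-Glo, with DMSO and media-only wells defining 100% and 0%.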
# [5] = Quantitative High-Throughput drug screen in 47 multiple myeloma cell lines against the NCATS MIPE library collection: Delta47_JCRB cell viability assay (AID 1918925; note: nearly all actives have a fitted effect of over 45% in size; note: potency is the fitted concentration of half-maximal effect); settings: Delta47 myeloma viability, CellTiter-Glo ATP, 48 h; series mostly up to 45.8 µM
# How it was run: (§2)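 CellTiter-Glo luminescence (ATP) after 48 h compound exposure, 37C/5% CO2; 500 cells/well; MIPE 4.0 approved/investigational drugs pinned in; DMSO = 100%, media only = 0% viability.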
# [6] = Quantitative High-Throughput drug screen in 47 multiple myeloma cell lines against the NCATS MIPE library collection: EJM_DSMZ cell viability assay (AID 1918926; note: nearly all actives have a fitted effect of over 30% in size; note: potency is the fitted concentration of half-maximal effect); settings: EJM myeloma cell viability, CellTiter-Glo ATP, 48 h; series mostly up to 45.8 µM
# How it was run: as §2
# [7] = Quantitative High-Throughput drug screen in 47 multiple myeloma cell lines against the NCATS MIPE library collection: JIM3_ECACC cell viability assay (AID 1918963; note: nearly all actives have a fitted effect of over 35% in size; note: potency is the fitted concentration of half-maximal effect); settings: JIM3 myeloma viability, CellTiter-Glo ATP, 48 h; series mostly up to 45.8 µM
# How it was run: as §1
# [8] = Quantitative High-Throughput drug screen in 47 multiple myeloma cell lines against the NCATS MIPE library collection: AMO1_DSMZ cell viability assay (AID 1918927; note: nearly all actives have a fitted effect of over 30% in size; note: potency is the fitted concentration of half-maximal effect); settings: AMO1 myeloma cells viability, CellTiter-Glo ATP luminescence, 48 h; series mostly up to 45.8 µM
# How it was run: as §2
# [9] = Quantitative High-Throughput drug screen in 47 multiple myeloma cell lines against the NCATS MIPE library collection: ARP1_JJKsccF8 cell viability assay (AID 1918928; note: nearly all actives have a fitted effect of over 40% in size; note: potency is the fitted concentration of half-maximal effect); settings: ARP1 myeloma cells viability, CellTiter-Glo ATP, 48 h; series mostly up to 45.8 µM
# How it was run: (§3)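 500 cells/well; MIPE 4.0 library pinned in; 48 h, 37 °C, 5% CO2; CellTiter-Glo ATP luminescence. Controls: DMSO = 100% viability, medium only = 0%.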
# [10] = Quantitative High-Throughput drug screen in 47 multiple myeloma cell lines against the NCATS MIPE library collection: ARD_JJKsccE7 cell viability assay (AID 1918929; note: potency is the fitted concentration of half-maximal effect); settings: ARD myeloma cell line viability, CellTiter-Glo, 48 h; series mostly up to 45.8 µM
# How it was run: as §2
# [11] = Quantitative High-Throughput drug screen in 47 multiple myeloma cell lines against the NCATS MIPE library collection: Karpas620_DSMZ cell viability assay (AID 1918959); settings: Karpas620 myeloma viability, CellTiter-Glo ATP luminescence, 48 h; series mostly up to 45.8 µM; note: nearly all actives have a fitted effect of over 30% in size; note: potency is the fitted concentration of half-maximal effect
# How it was run: as §1
# [12] = Quantitative High-Throughput drug screen in 47 multiple myeloma cell lines against the NCATS MIPE library collection: KMM1_JCRB cell viability assay (AID 1918960); settings: KMM1 myeloma viability, CellTiter-Glo ATP luminescence, 48 h; series mostly up to 45.8 µM; note: nearly all actives have a fitted effect of over 30% in size; note: potency is the fitted concentration of half-maximal effect
# How it was run: as §3
# [13] = Quantitative High-Throughput drug screen in 47 multiple myeloma cell lines against the NCATS MIPE library collection: KHM11_PLB cell viability assay (AID 1918962); settings: KHM11 myeloma cell viability, CellTiter-Glo ATP luminescence, 48 h; series mostly up to 45.8 µM; note: nearly all actives have a fitted effect of over 35% in size; note: potency is the fitted concentration of half-maximal effect
# How it was run: as §1
# [14] = biological target: Glutathione peroxidase 1 (Homo sapiens) (UniProt P07203); assay: Primary qHTS Assay for Inhibitors of Recombinant Selenoprotein Glutathione Peroxidase 1 (GPX1) (AID 1845191); settings: recombinant GPX1, GR-coupled NADPH fluorescence, 15 min; series mostly up to 48.8 µM; note: nearly all actives have a fitted effect of over 65% in size
# Sequence of Glutathione peroxidase 1 (Homo sapiens) (P07203 whole entry, looked up): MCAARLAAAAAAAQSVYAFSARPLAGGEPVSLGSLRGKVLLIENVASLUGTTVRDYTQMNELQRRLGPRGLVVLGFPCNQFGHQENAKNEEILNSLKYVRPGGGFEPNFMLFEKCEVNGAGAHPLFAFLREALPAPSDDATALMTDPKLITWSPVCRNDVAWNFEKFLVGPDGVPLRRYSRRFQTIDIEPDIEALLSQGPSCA
# How it was run: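 GR-coupled readout: NADPH consumption tracked by fluorescence, ex 340/em 450 nm, at t=0 and after 15 min at RT. Final mix 10 nM GPX1, 1 mM GSH, 0.5 mM CHP, 0.5 mM NADPH, 100 nM GR, 0.01% BSA, following 30 min enzyme–compound preincubation.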
# [15] = Quantitative High-Throughput drug screen in 47 multiple myeloma cell lines against the NCATS MIPE library collection: Karpas417_ECACC cell viability assay (AID 1918961); settings: Karpas417 myeloma viability, CellTiter-Glo ATP luminescence, 48 h; viability (% of DMSO): at 45.8 µM (top of the series); note: potency is the fitted concentration of half-maximal effect
# How it was run: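 Viability readout: CellTiter-Glo luminescence following 5 min room-temperature incubation with reagent. Prior exposure: 48 h, 37C, humidified 5% CO2, 500 cells per well.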
# [16] = biological target: Phospholipid hydroperoxide glutathione peroxidase GPX4 (Homo sapiens) (UniProt P36969); assay: Primary qHTS Assay for Inhibitors of Recombinant Selenoprotein Glutathione Peroxidase 4 (GPX4) (AID 1845192); settings: recombinant GPX4, GR-coupled NADPH fluorescence, 15 min; series mostly up to 50 µM; note: nearly all actives have a fitted effect of over 65% in size
# Sequence of Phospholipid hydroperoxide glutathione peroxidase GPX4 (Homo sapiens) (P36969 whole entry, looked up): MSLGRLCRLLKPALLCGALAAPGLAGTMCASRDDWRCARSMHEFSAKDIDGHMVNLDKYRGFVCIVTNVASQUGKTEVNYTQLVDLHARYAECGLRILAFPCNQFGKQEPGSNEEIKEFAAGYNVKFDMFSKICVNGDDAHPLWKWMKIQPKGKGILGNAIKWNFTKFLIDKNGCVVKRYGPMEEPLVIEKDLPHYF
# How it was run: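 Steps: GPX4 plus compound, 30 min RT; add GR/GSH/NADPH master mix; start with cumene hydroperoxide; read 340/450 nm fluorescence at 0 and 15 min. Finals were 200 nM GPX4, 1 mM GSH, 0.5 mM CHP, 0.5 mM NADPH, 100 nM GR.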
# [17] = Quantitative High-Throughput drug screen in 47 multiple myeloma cell lines against the NCATS MIPE library collection: JIM1_ECACC cell viability assay (AID 1918964; note: potency is the fitted concentration of half-maximal effect); settings: JIM1 myeloma viability, CellTiter-Glo ATP luminescence, 48 h; series mostly up to 45.8 µM
# How it was run: as §2
SMILES,Potency [1],Potency [2],outcome [3],Potency [4],Potency [5],Potency [6],Potency [7],Potency [8],Potency [9],Potency [10],Potency [11],Potency [12],Potency [13],Potency [14],Potency [15],Potency [16],Potency [17]
COc1ccc(S(=O)(=O)Nc2cccnc2Nc2ccc(O)cc2)cc1,inactive,4230 nM (active),inactive,26.4 nM (active),26.4 nM (active),296 nM (active),52.6 nM (active),–,–,–,–,–,–,–,–,–,–
CCOC(=O)N1CCN([N+]([O-])=NOc2ccc([N+](=O)[O-])cc2[N+](=O)[O-])CC1,–,–,–,5900 nM (active),1480 nM (active),2640 nM (active),2640 nM (active),10500 nM (active),2960 nM (active),5900 nM (active),5260 nM (active),10500 nM (active),1480 nM (active),–,–,–,–
Cc1noc(-c2ccc(CSCCC(=O)O)cc2)c1NC(=O)OC(C)c1ccccc1Cl (configuration not stated),–,–,–,–,–,inactive,inactive,–,–,inactive,inactive,inactive,inactive,inactive,–,–,–
CC(C)(N)c1ccc(-c2nc3ccccc3nc2-c2ccccc2)cc1,inactive,inactive,inactive,–,5900 nM (active),23500 nM (active),18700 nM (active),14800 nM (active),–,14800 nM (active),10500 nM (active),18700 nM (active),8330 nM (active),–,372 nM (active),–,–
CCC(C)CCCCC(=O)N[C@@H](CCN)C(=O)NC(C(=O)N[C@H](CCN)C(=O)N[C@@H]1CCNC(=O)C([C@@H](C)O)NC(=O)[C@@H](CCN)NC(=O)[C@@H](CCN)NC(=O)[C@@H](CC(C)C)NC(=O)[C@H](Cc2ccccc2)NC(=O)[C@H](CCN)NC1=O)[C@@H](C)O (stereo partly drawn) ({Octanoyl(6-Me)}-[Dab][ξThr(3R)][dDab][dDab][Dab]F[dL][dDab][dDab][ξThr(3R)]; lactam 4-C),–,–,–,–,inactive,inactive,inactive,inactive,inactive,–,inactive,inactive,–,–,–,inactive,inactive
CC(C)n1cnc2c(NCCc3ccc(O)cc3)nc(-c3csc4ccccc34)nc21,inactive,inactive,inactive,20900 nM (active),–,5900 nM (active),9350 nM (active),–,–,–,–,inactive,–,–,–,inactive,–
O=C(C=Cc1ccc(CN(CCO)CCc2c[nH]c3ccccc23)cc1)NO,–,–,–,74.3 nM (active),105 nM (active),235 nM (active),332 nM (active),93.5 nM (active),83.3 nM (active),93.5 nM (active),148 nM (active),105 nM (active),209 nM (active),–,105 nM (active),–,132 nM (active)
OCCN1C[C@H](O)[C@@H](O)[C@H](O)[C@@H]1CO,–,–,–,inactive,inactive,inactive,inactive,inactive,inactive,inactive,inactive,–,–,–,–,–,–
C[C@](Cc1c[nH]c2ccccc12)(NC(=O)OC1C2CC3CC(C2)CC1C3)C(=O)NC[C@H](NC(=O)CCC(=O)O)c1ccccc1 (some centres not stated),–,–,–,inactive,–,inactive,inactive,–,inactive,–,–,–,–,inactive,–,–,inactive
CCCCCCCCCCCCc1ccc(S(=O)(=O)Nc2nncs2)cc1,–,–,–,inactive,935 nM (active),–,inactive,–,inactive,–,inactive,inactive,–,inactive,–,–,–
CCN(CC)CCNC(=O)c1c(C)[nH]c(C=C2C(=O)Nc3ccc(F)cc32)c1C,–,–,–,10800 nM (active),1520 nM (active),12100 nM (active),2150 nM (active),3400 nM (active),4810 nM (active),2150 nM (active),4810 nM (active),3820 nM (active),1080 nM (active),–,136 nM (active),–,481 nM (active)
C[C@@H]1[C@H](C)CC[C@]2(C(=O)O)CC[C@]3(C)C(=CC[C@@H]4[C@@]5(C)C[C@@H](O)[C@H](O)[C@@](C)(CO)[C@H]5CC[C@]43C)[C@@H]12,–,–,–,inactive,inactive,inactive,inactive,inactive,inactive,inactive,inactive,inactive,–,–,–,–,–
CC(C)(O)[C@H]1CC[C@@](C)([C@H]2[C@@H](O)C[C@@]3(C)[C@@H]4C[C@H](O[C@@H]5O[C@H](CO)[C@@H](O)[C@H](O)[C@@H]5O)[C@H]5C(C)(C)[C@@H](O[C@@H]6OC[C@@H](O)[C@H](O)[C@@H]6O)CC[C@@]56C[C@@]46CC[C@]23C)O1,–,–,–,inactive,inactive,inactive,inactive,inactive,inactive,inactive,inactive,–,inactive,–,–,–,inactive
COc1cccc2c1C(=O)c1c(O)c3c(c(O)c1C2=O)C[C@@](O)(C(=O)CO)C[C@H]3O[C@H]1C[C@H](N)[C@H](O)[C@H](C)O1,–,–,–,264 nM (active),148 nM (active),209 nM (active),332 nM (active),1050 nM (active),332 nM (active),2960 nM (active),1050 nM (active),1870 nM (active),332 nM (active),–,1320 nM (active),–,1050 nM (active)
COC(=O)C1C2CC3c4[nH]c5cc(OC)ccc5c4CCN3CC2CC(OC(=O)c2cc(OC)c(OC)c(OC)c2)C1OC (configuration not stated),–,–,–,3720 nM (active),–,–,26400 nM (active),20900 nM (active),–,20900 nM (active),23500 nM (active),20900 nM (active),–,inactive,–,–,–
C=CC(=O)Nc1cc(NC(=O)c2ccc(C)c(NC(=O)c3ccno3)c2)cc(C(F)(F)F)c1,–,–,–,26400 nM (active),9350 nM (active),16600 nM (active),–,5260 nM (active),16600 nM (active),5900 nM (active),8330 nM (active),5900 nM (active),–,–,–,–,–
NC1=N[C@H]2[C@H](CS[C@H]2CCCCC(=O)O)N1,–,–,–,inactive,–,inactive,inactive,inactive,inactive,–,–,inactive,inactive,inactive,–,–,–
